Results reported in PubChem BioAssay (NCATS).
Records with an inconclusive call do not appear. Active and inactive are the calls of the source. Calls follow the shape of the dose curve; as a rule, active = well fitted curve in the direction sought with a large enough effect; inconclusive = small, poorly fitted or top-dose-only effect, or another doubt; inactive = no such curve, though single readings can be large; an effect the other way counts as inactive or inconclusive.

What was measured:
[1] = qHTS of pediatric cancer cell lines to identify multiple opportunities for drug repurposing: Primary screen for U-2 OS cells (AID 1347096); conditions: U-2 OS viability, CellTiter-Glo luminescence, 48 h; series mostly up to 46 µM;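 also: plate controls were DMSO wells for no effect and bortezomib positive control wells for full effect; nearly all actives have a fitted effect of over 50% in size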
In short: (§1)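 Cells (500-1,000/well) rested 5 h, then received compounds for 48 h; metabolically active cells were measured by CellTiter-Glo luminescence. Final concentrations spanned up to 46 µM (MIPE, 11-point) or 0.59 nM-46 µM (NPC, 8-point) in primary screens, 11-point in follow-ups.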

[2] = qHTS of pediatric cancer cell lines to identify multiple opportunities for drug repurposing: Primary screen for NB1643 cells (AID 1347099); conditions: NB1643 neuroblastoma viability, CellTiter-Glo luminescence, 48 h; series mostly up to 46 µM; also: nearly all actives have a fitted effect of over 50% in size; also: potency is read from the fitted curve at half-maximal effect;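 as to activity change, negative = cytotoxic: plate controls were DMSO neutral control for no effect and bortezomib positive control for full effect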
In short: (§2)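 Primary screen of approved and investigational compounds on cells in growth media at 37 degrees C, 5% CO2. MIPE set at 11-point and NPC set at 8-point dilutions; viability scored by ATP-based luminescence at 48 hours.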

[3] = qHTS of pediatric cancer cell lines to identify multiple opportunities for drug repurposing: Primary screen for BT-12 cells (AID 1347101); conditions: BT-12 viability, CellTiter-Glo luminescence, 48 h; series mostly up to 57.3 µM; also: nearly all actives have a fitted effect of over 25% in size; also: potency is read from the fitted curve at half-maximal effect;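 as to activity change, negative = cytotoxic: plate controls were DMSO for no effect and bortezomib positive control for full effect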
In short: as §1

[4] = qHTS of pediatric cancer cell lines to identify multiple opportunities for drug repurposing: Primary screen for Rh18 cells (AID 1347102); conditions: Rh18 rhabdomyosarcoma viability, CellTiter-Glo luminescence, 48 h; series mostly up to 46 µM; also: nearly all actives have a fitted effect of over 65% in size; also: potency is read from the fitted curve at half-maximal effect; as to activity change, negative = cytotoxic: % is scaled to controls: 0 for no effect and ±100 for the full control effect
In short: as §1

[5] = qHTS of pediatric cancer cell lines to identify multiple opportunities for drug repurposing: Primary screen for control Hh wild type fibroblast cells (AID 1347106); conditions: Hh wild-type fibroblast viability, CellTiter-Glo luminescence, 48 h; series mostly up to 46 µM; also: nearly all actives have a fitted effect of over 55% in size;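 as to activity change, negative = cytotoxic: % is scaled to controls: 0 for no effect and ±100 for the full control effect; a drop in luminescence marks cytotoxicity and a rise apparent proliferation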
In short: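 Cells (500-1,000/well) in growth media were settled 5 h at 37 degrees C, then given compounds for 48 h. Viability was read as CellTiter-Glo luminescence. Primary runs used MIPE at 11 points (0.78 nM-46 µM) and NPC at 8 points (0.59 nM-46 µM); follow-ups used 11 points.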

[6] = qHTS of pediatric cancer cell lines to identify multiple opportunities for drug repurposing: Primary screen for Rh30 cells (AID 1347107); conditions: Rh30 rhabdomyosarcoma viability, CellTiter-Glo luminescence, 48 h; series mostly up to 46 µM; also: nearly all actives have a fitted effect of over 75% in size; also: potency is read from the fitted curve at half-maximal effect; as to activity change, negative = cytotoxic: % is scaled to controls: 0 for no effect and ±100 for the full control effect
In short: as §1

[7] = qHTS of pediatric cancer cell lines to identify multiple opportunities for drug repurposing: Primary screen for Rh41 cells (AID 1347108); conditions: Rh41 rhabdomyosarcoma viability, CellTiter-Glo luminescence, 48 h; series mostly up to 46 µM; also: nearly all actives have a fitted effect of over 70% in size; also: potency is read from the fitted curve at half-maximal effect;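 as to activity change, negative = cytotoxic: luminescence drop marks cytotoxic hits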
In short: as §2

[8] = qHTS of pediatric cancer cell lines to identify multiple opportunities for drug repurposing: Primary screen for LAN-5 cells (AID 1347100); conditions: LAN-5 neuroblastoma viability, CellTiter-Glo luminescence, 48 h; series mostly up to 46 µM; also: potency is read from the fitted curve at half-maximal effect;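 as to activity change, negative = cytotoxic: plate controls were DMSO neutral control for no effect and bortezomib positive control for full effect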
In short: as §1

[9] = qHTS of pediatric cancer cell lines to identify multiple opportunities for drug repurposing: Primary screen for OHS-50 cells (AID 1347103); conditions: OHS-50 osteosarcoma viability, CellTiter-Glo luminescence, 48 h; series mostly up to 57.3 µM; also: nearly all actives have a fitted effect of over 40% in size; also: potency is read from the fitted curve at half-maximal effect
In short: as §1

[10] = qHTS of pediatric cancer cell lines to identify multiple opportunities for drug repurposing: Primary screen for RD cells (AID 1347104); conditions: RD rhabdomyosarcoma viability, CellTiter-Glo luminescence, 48 h; series mostly up to 46 µM; also: nearly all actives have a fitted effect of over 55% in size; also: potency is read from the fitted curve at half-maximal effect;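 as to activity change, negative = cytotoxic: plate controls were DMSO for no effect and bortezomib for full effect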
In short: as §2

[11] = qHTS of pediatric cancer cell lines to identify multiple opportunities for drug repurposing: Primary screen for MG 63 (6-TG R) cells (AID 1347105); conditions: MG 63 (6-TG R) viability, CellTiter-Glo, 48 h; series mostly up to 46 µM; also: nearly all actives have a fitted effect of over 50% in size; also: potency is read from the fitted curve at half-maximal effect; as to activity change, negative = cytotoxic: % is scaled to controls: 0 for no effect and ±100 for the full control effect
In short: as §2

[12] = qHTS of pediatric cancer cell lines to identify multiple opportunities for drug repurposing: Primary screen for Saos-2 cells (AID 1347097); conditions: Saos-2 viability, CellTiter-Glo ATP luminescence, 48 h; series mostly up to 46 µM; also: nearly all actives have a fitted effect of over 40% in size; also: potency is read from the fitted curve at half-maximal effect
In short: as §2

[13] = qHTS of pediatric cancer cell lines to identify multiple opportunities for drug repurposing: Primary screen for SK-N-SH cells (AID 1347098); conditions: SK-N-SH viability, CellTiter-Glo luminescence, 48 h; series mostly up to 57 µM; also: nearly all actives have a fitted effect of over 65% in size; also: potency is read from the fitted curve at half-maximal effect
In short: as §1

[14] = qHTS of pediatric cancer cell lines to identify multiple opportunities for drug repurposing: Confirmatory screen for BT-12 cells (AID 1347112); conditions: BT-12 rhabdoid tumor cells, viability; series mostly up to 45.9 µM; also: potency is read from the fitted curve at half-maximal effect; nearly all actives have a fitted effect of over 55% in size
In short: as §1

[15] = qHTS of pediatric cancer cell lines to identify multiple opportunities for drug repurposing: Confirmatory screen for DAOY cells (AID 1347114); conditions: DAOY medulloblastoma cells viability, cytotoxicity qHTS; series mostly up to 45.9 µM; also: nearly all actives have a fitted effect of over 65% in size; as to activity change, negative = cytotoxic: % is scaled to controls: 0 for no effect and ±100 for the full control effect
In short: (§3)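 Viability measured as metabolically active cells via CellTiter-Glo luminescence following 48 hours of compound exposure, 11-point dilutions in confirmatory testing. 500-1,000 cells/well plated 5 hours before dosing; controls were DMSO and 2.3 µM bortezomib.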

[16] = qHTS of pediatric cancer cell lines to identify multiple opportunities for drug repurposing: Confirmatory screen for SJ-GBM2 cells (AID 1347116); conditions: SJ-GBM2 glioblastoma cells, viability; series mostly up to 45.9 µM; also: nearly all actives have a fitted effect of over 60% in size;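 as to activity change, negative = cytotoxic: plate controls were DMSO for no effect and bortezomib for full effect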
In short: as §3

[17] = qHTS of pediatric cancer cell lines to identify multiple opportunities for drug repurposing: Confirmatory screen for NB1643 cells (AID 1347109); conditions: NB1643 neuroblastoma cell viability; series mostly up to 45.9 µM; also: nearly all actives have a fitted effect of over 45% in size; also: potency is read from the fitted curve at half-maximal effect
In short: as §1

[18] = qHTS of pediatric cancer cell lines to identify multiple opportunities for drug repurposing: Confirmatory screen for A673 cells (AID 1347110); conditions: A673 Ewing sarcoma cell viability; series mostly up to 45.9 µM;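 also: cells exposed to compound for 48 h before the viability read; nearly all actives have a fitted effect of over 65% in size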
In short: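 A673 cells at 500-1,000 cells/well were dosed 5 h after plating, in dilution series up to 46 uM final; primary runs used 8 or 11 points and confirmatory runs used 11 points. Viability was read by CellTiter-Glo luminescence after 48 h, against DMSO and 2.3 uM bortezomib controls.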

[19] = qHTS of pediatric cancer cell lines to identify multiple opportunities for drug repurposing: Confirmatory screen for NB-EBc1 cells (AID 1347115); conditions: NB-EBc1 neuroblastoma cells, viability (cytotoxicity); series mostly up to 45.9 µM;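 also: cells exposed to compound for 48 h before the viability read; % is scaled to controls: 0 for no effect and ±100 for the full control effect; nearly all actives have a fitted effect of over 45% in size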
In short: as §1

[20] = qHTS of pediatric cancer cell lines to identify multiple opportunities for drug repurposing: Confirmatory screen for SK-N-MC cells (AID 1347111); conditions: SK-N-MC cell viability; series mostly up to 45.9 µM;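 also: potency is read from the fitted curve at half-maximal effect; cells exposed to compound for 48 h before the readout; nearly all actives have a fitted effect of over 70% in size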
In short: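 Seed 500-1,000 cells/well; rest 5 h at 37 degrees C. Pin-transfer compounds, 11-point titration. Incubate 48 h. Add CellTiter-Glo, 15 min RT, read luminescence.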

N/C(=N\N=C\c1ccc(Cl)cc1)N/N=C/c1ccc(Cl)cc1
inactive: Potency [1] | Potency [2] | Potency [3] | Potency [4] | Potency [5] | Potency [6] | Potency [7]

CCOC(=O)[C@@](C)(N)Cc1ccc(O)c(O)c1
inactive: Potency [1] | Potency [8] | Potency [5]
active: Potency [2] 23.7 µM

C[C@]12CCC(=O)C=C1C=C[C@@H]1[C@@H]2CC[C@@]2(C)[C@H]1CC[C@@]21CCC(=O)O1
active: Potency [9] 15.5 µM
inactive: Potency [1] | Potency [10] | Potency [11] | Potency [5]

CCCCCCCCNC(C)C(O)c1ccc(SC(C)C)cc1 (stereo unspecified)
active: Potency [12] 23.7 µM | Potency [13] 15.4 µM | Potency [9] 21.9 µM | Potency [11] 26.6 µM
inactive: Potency [5]

CCCCc1cc2ccccc2c(OCCN(C)C)n1
active: Potency [9] 15.5 µM
inactive: Potency [1] | Potency [2] | Potency [8] | Potency [3] | Potency [4] | Potency [10] | Potency [11] | Potency [5] | Potency [6] | Potency [7]

CCc1nn(CCCN2CCN(c3cccc(Cl)c3)CC2)c(=O)n1CCOc1ccccc1
active: Potency [9] 24.6 µM
inactive: Potency [2] | Potency [4] | Potency [10] | Potency [11] | Potency [5] | Potency [6]

NC(=O)n1c(O)c(C(=O)c2cccs2)c2cc(Cl)ccc21
inactive: Potency [1] | Potency [4] | Potency [11] | Potency [5] | Potency [6] | Potency [7]

CC1(COc2ccc(CC3SC(=O)NC3=O)cc2)CCCCC1 (stereo unspecified)
active: Potency [9] 5.5 µM
inactive: Potency [1] | Potency [2] | Potency [8] | Potency [4] | Potency [11] | Potency [5] | Potency [6] | Potency [7]

O=C(Oc1cccc2cccnc12)c1ccccc1
active: Potency [12] 15 µM | Potency [3] 6.17 µM | Potency [14] 9.27 µM
inactive: Potency [5] | Potency [15] | Potency [16]

CCNC(=O)/C=C/c1cccc(Br)c1
inactive: Potency [1] | Potency [2] | Potency [3] | Potency [10] | Potency [11] | Potency [5] | Potency [6] | Potency [7]

CCCCCN=C(N)N/N=C/c1c[nH]c2ccc(OC)cc12
active: Potency [13] 4.33 µM | Potency [8] 26.6 µM | Potency [3] 13.8 µM | Potency [4] 9.44 µM | Potency [9] 11 µM | Potency [10] 7.5 µM

CCCN(CCc1cccs1)[C@H]1CCc2c(O)cccc2C1
inactive: Potency [1] | Potency [2] | Potency [8] | Potency [3] | Potency [4] | Potency [11] | Potency [5] | Potency [6] | Potency [7]

NC(N)=NN=C(/C=C/c1ccc([N+](=O)[O-])o1)/C=C/c1ccc([N+](=O)[O-])o1
active: Potency [13] 3.86 µM | Potency [2] 15 µM | Potency [8] 2.11 µM | Potency [3] 0.978 µM | Potency [4] 1.19 µM | Potency [10] 0.841 µM | Potency [6] 3.35 µM | Potency [7] 1.19 µM | Potency [17] 1.17 µM | Potency [18] 2.61 µM | Potency [14] 9.27 µM | Potency [15] 3.29 µM | Potency [16] 2.93 µM

O=C1OC2(c3ccccc31)c1cc(Br)c(O)c(Br)c1Oc1c2cc(Br)c(O)c1Br
inactive: Potency [1] | Potency [2] | Potency [8] | Potency [3] | Potency [4] | Potency [9] | Potency [10] | Potency [11] | Potency [5] | Potency [6] | Potency [7]

CO[C@H]1C=CO[C@@]2(C)Oc3c(C)c(O)c4c(O)c(c(/C=N/N5CCN(C)CC5)c(O)c4c3C2=O)NC(=O)/C(C)=C\C=C[C@H](C)[C@H](O)[C@@H](C)[C@@H](O)[C@@H](C)[C@H](OC(C)=O)[C@@H]1C
inactive: Potency [2] | Potency [8] | Potency [9] | Potency [10] | Potency [11] | Potency [6] | Potency [7]

O=C(CCCN1CC=C(n2c(=O)[nH]c3ccccc32)CC1)c1ccc(F)cc1
inactive: Potency [12] | Potency [13] | Potency [4] | Potency [11] | Potency [17] | Potency [18] | Potency [19] | Potency [16]
active: Potency [2] 26.6 µM

Oc1ccc(Cl)cc1Cc1cc(Cl)ccc1O
inactive: Potency [5]
active: Potency [12] 8.41 µM | Potency [13] 17.2 µM | Potency [3] 27.6 µM | Potency [9] 9.78 µM | Potency [10] 21.1 µM | Potency [11] 16.8 µM

COc1ccc(C(=O)c2ccccc2O)c(O)c1
inactive: Potency [1] | Potency [2] | Potency [8] | Potency [3] | Potency [10] | Potency [11] | Potency [5] | Potency [6] | Potency [7]

CCCCCCCCCCCCCC[N+](C)(C)Cc1ccccc1
active: Potency [12] 23.7 µM | Potency [13] 30.7 µM | Potency [3] 6.92 µM | Potency [4] 5.96 µM | Potency [9] 4.37 µM | Potency [10] 21.1 µM | Potency [7] 18.8 µM

COc1ccc(C(Cl)=C(c2ccc(OC)cc2)c2ccc(OC)cc2)cc1
inactive: Potency [13] | Potency [2] | Potency [4] | Potency [10] | Potency [11] | Potency [6]

Oc1c(Cl)cc(Cl)c(Cl)c1Cc1c(O)c(Cl)cc(Cl)c1Cl
active: Potency [12] 5.96 µM | Potency [13] 12.2 µM | Potency [2] 5.96 µM | Potency [8] 4.22 µM | Potency [3] 13.8 µM | Potency [9] 6.17 µM | Potency [10] 11.9 µM | Potency [11] 6.68 µM
inactive: Potency [5] | Potency [6]

N=C(N)N1CCc2ccccc2C1
inactive: activity change, negative = cytotoxic [1] -4.95% [at 4.84 µM] | activity change, negative = cytotoxic [2] -5.24% [at 4.84 µM] | activity change, negative = cytotoxic [8] -2.04% [at 4.84 µM] | activity change, negative = cytotoxic [3] -5.09% [at 6.03 µM] | activity change, negative = cytotoxic [11] -18.3% [at 4.84 µM] | activity change, negative = cytotoxic [5] -9.54% [at 4.84 µM] | activity change, negative = cytotoxic [6] 7.74% [at 4.84 µM] | activity change, negative = cytotoxic [7] 1.21% [at 4.84 µM]

O=C(Nc1ccccc1)OCC(CN1CCCCC1)OC(=O)Nc1ccccc1 (stereo unspecified)
inactive: Potency [1] | Potency [2] | Potency [5] | Potency [6]
active: Potency [10] 29.9 µM

CCN(CC)CCNc1ccc(CO)c2sc3ccccc3c(=O)c12
inactive: Potency [11] | Potency [6]
active: Potency [13] 17.2 µM | Potency [2] 16.8 µM | Potency [8] 13.3 µM | Potency [3] 13.8 µM | Potency [9] 24.6 µM | Potency [10] 23.7 µM | Potency [5] 18.8 µM

Nc1nc(Cl)nc2c1ncn2[C@@H]1O[C@H](CO)[C@@H](O)[C@@H]1F
inactive: Potency [1] | Potency [10] | Potency [5] | Potency [6] | Potency [7]
active: Potency [8] 0.335 µM | Potency [9] 0.195 µM | Potency [11] 0.841 µM | Potency [17] 1.47 µM | Potency [18] 1.04 µM | Potency [20] 0.0928 µM | Potency [16] 0.233 µM
